# Pf growth 96h: Primary qHTS for delayed death inhibitors of the malarial parasite plastid, 96 hour incubation. 320,000 compounds, 6.9% hits. Potency, µM (doses to about 28.7 µM), without a hit: at the highest dose activity change, negative = inhibition, most hits filed as inhibitors. P. falciparum luciferase reporter growth, 96 h; further: potency means the concentration at half of the fitted maximal effect; on the % scale 0 is the no-effect control and ±100 the full control effect
#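 Cell-based qHTS: luciferase-tagged P. falciparum in erythrocytes (2% hematocrit, 0.05% parasitemia final) incubated with compounds for 96 hours, 37 C, 5% CO2; luciferase detection reagent then added and luminescence measured.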
# NS1 function inh: qHTS Assay for Inhibitors of Influenza NS1 Protein Function; Potency, µM (highest dose often 46.1 µM), for the others: at the highest dose activity, positive = more growth; 270,000 compounds, 0.4% hits; AID 2326, 2010; calls by dose curve; further: potency means the concentration at half of the fitted maximal effect; actives are rising curves; nearly all actives have a fitted effect of over 50% in size
#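 OD600 was taken as the measure of yeast growth restored by compound in an NS1-expressing S. cerevisiae strain. Cells had been washed out of glucose medium and diluted 1:100 into galactose -URA medium, pH 6.0.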
# SARS PLpro yeast: qHTS of Yeast-based Assay for SARS-CoV PLP. S. cerevisiae expressing SARS-CoV PLpro, growth rescue. 330,000 compounds, 0.19% hits. Potency, µM (highest dose often 32.9 µM), for inactives: at the highest dose activity, positive = growth rescue, most hits filed as activators; calls by dose curve; further: potency means the concentration at half of the fitted maximal effect; 0% is about no effect; nearly all actives have a fitted effect of over 55% in size
# CHX counter: Cycloheximide Counterscreen for Small Molecule Inhibitors of Shiga Toxin; cell reporter, cycloheximide protein synthesis inhibition counterscreen; max response, %; 300,000 compounds, 12% hits; AID 2314, 2010; in the data active means max response mostly above about 13%, no sharp cut-off; inactive means mostly below about 14%; further: read at 38.3 µM for the half of the compounds with a filed dose; 0% is about no effect
# Pf growth 48h: Primary qHTS for delayed death inhibitors of the malarial parasite plastid, 48 hour incubation; P. falciparum luciferase growth in erythrocytes, 48 h; Potency, µM (doses to about 28.7 µM), without a hit: at the highest dose activity change, negative = inhibition, hits mostly inhibitors; 310,000 compounds, 5.9% hits; further: potency means the concentration at half of the fitted maximal effect; on the % scale 0 is the no-effect control and ±100 the full control effect
#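 Here the parasites carry a stable luciferase gene and grow inside erythrocytes in Albumax-based RPMI medium with compound for one erythrocytic cycle. Activity is scored as loss of luminescent signal.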
# Shiga toxin inh: A qHTS for Small Molecule Inhibitors of Shiga Toxin; inhibition, % at 38.7 µM; 290,000 compounds, 9.2% hits; AID 2315, 2010; Vero cells, Shiga toxin protein synthesis inhibition reporter; in the data active means inhibition mostly above about 28%, no sharp cut-off; inactive means mostly below about 43%; further: 0% is about no effect
# Active calls of the source: *; i = inactive; ? = inconclusive; nt = no result given; [ ] = dose if it differs, or a comment. Only some compounds are listed: those with a hit (about 21% of all), similar ones and a draw of the others. Unless noted, the call rests on the fitted dose curve; in most records, active means well fitted inhibition curve with a large enough effect; inconclusive means small, poorly fitted or top-dose-only effect, or another doubt; inactive means no such curve, though single readings can be large or run the other way.
SMILES,Pf growth 96h,NS1 function inh,SARS PLpro yeast,CHX counter,Pf growth 48h,Shiga toxin inh
CN1CCc2nc3ccccc3c(C(=O)OCC(=O)N(CCC#N)c3ccccc3)c2C1,13µM*,10%,-1%,1,?,-9
COc1cccc(OC)c1C(=O)Nc1nc(COc2ccccc2)cs1,45%,1%,-4%,10,119%,28
Cc1cccc(N2CCN(c3ccc(N4C(=O)CCCC4=O)cc3[N+](=O)[O-])CC2C)c1 (stereo not given),?,-9%,-9%,-2,9%,10
COc1ccccc1NC(=O)Cn1cnc2c(nnn2-c2ccc(C)cc2)c1=O,18%,-3%,0%,-2,-35%,-5
CCOC(=O)/C(C#N)=C1/C=CN(c2ccc(C)cc2)C=N1,15%,3%,11%,29*,nt,64*
O=C(COc1ccc([N+](=O)[O-])cc1)NNC(=O)Nc1ccccc1F,-13%,-20%,-3%,3,50%,9
Cc1ccc2sc3ccc(NC(=O)c4ccccc4Cl)cc3c(=O)c2c1,?,-8%,-1%,35*,?,43*
O=C(Cn1nnc2ccccc2c1=O)NCCc1ccccc1,-24%,3%,-7%,15,-7%,25*
O=C(NNc1ccc([N+](=O)[O-])cc1)c1ccccc1Cl,0%,nt,-3%,6,35%,5
Cc1ccc(N2C(=O)C3ON(c4ccccc4)C(CC(C)C)C3C2=O)cc1 (stereo not given),21%,1%,-1%,9.3*,13%,21
N#Cc1ccc(CNC(=O)N2CCOCC2)cc1,nt,6%,nt,nt,nt,nt
C[C@@]1(CCOCc2ccccc2)NC(=O)NC1=O,nt,-3%,nt,nt,nt,nt
Cc1cc(C)cc(Nc2c(F)c(F)c(F)c(F)c2C(=O)O)c1,201%,nt,2%,6,-5%,-11
COC(=O)c1cc2c(-c3ccccc3)c(C)c3ccccn3c-2c1C(=O)OC,?,-1%,-9%,-4,nt,-4
CN1CCN(CC(=O)NC(=O)NC2CCCCC2)CC1,16%,nt,7%,nt,-4%,nt
CC(=O)c1ccc(NS(=O)(=O)c2ccc(N/C=C/C(=O)c3ccc(F)cc3)cc2)cc1,?,-41%,0%,53*,?,81*
C=CCN(CC=C)C(=O)C1CCN(S(=O)(=O)c2ccc(N3CCCC3=O)cc2)CC1,7.4µM*,-8%,0%,-1,-19%,-2
CCCOC1CCCN(C(=O)c2ccc(OC3CCN(C(=O)CCOC)CC3)cc2)C1 (stereo not given),8%,11%,0%,16*,3%,52
CN(Cc1ccccc1NS(=O)(=O)c1ccc2ccccc2c1)C1CCCCC1,?,nt,-10%,8,-7%,22
COc1cccc(CN(CC(=O)NC2CCCC2)C(=O)Cn2nnc(-c3cccs3)n2)c1,11%,2%,1%,8,4%,-2
CC(=O)Nc1ccc2c(c1)nc1n2CCN(C2CCCCC2)C1,42%,-2%,0%,29*,43%,47
COc1ccc(OCCCC(=O)NCCc2nc3ccccc3[nH]2)cc1,85%,1%,-1%,-3,?,-6
CCOC(=O)C1CCN(C(=O)c2cccc(C(=O)N3CCC(C(=O)OCC)CC3)c2)CC1,?,-2%,?,-1,-10%,0
Cc1cc(C(=O)NC2CCCc3c2cnn3-c2cccc(C)c2C)no1 (stereo not given),?,-22%,-7%,27*,-13%,46*
O=C(NC(=S)Nc1cccc2cccnc12)c1ccccc1,35%,6%,-4%,-4,27%,2
SMILES,Pf growth 96h,NS1 function inh,SARS PLpro yeast,CHX counter,Pf growth 48h,Shiga toxin inh
COc1ccc(-c2cc(C(=O)Nc3cc(OC)c(OC)c(OC)c3)no2)cc1,104%,-2%,-3%,-3,-5%,-9
O=C(CSc1nnc2ccc(-c3ccc(Br)cc3)nn12)NCC1CCCO1 (stereo not given),?,nt,-2%,nt,-5%,nt
Cc1ccc(C(c2nnnn2C2CCCC2)N2c3ccccc3CC2C)cc1 (stereo not given),?,4%,-38%,13,13µM*,22
Cc1nc(SCC(=O)Nc2ccc(OCc3ccccc3)cc2)n[nH]1,32%,3%,0%,24*,16%,58*
CCN(CC)CCC(=O)Nc1ccc2c(c1)N(C(=O)CN(CC)CC)c1ccccc1CC2,?,10%,-3%,1,10µM*,42
COc1cc(C)ccc1OCc1cc(C(=O)N(Cc2c(C)nn(C)c2C)C2CC2)no1,40%,-8%,3%,52*,-24%,76*
CC(=O)c1c(C)[nH]c(C(=O)Nc2ccc3c(c2)OCCO3)c1C,-19%,-7%,-8%,38*,136%,99*
CCSc1nnc(CNc2ccc(C)cc2)n1C,18%,-1%,-13%,9,29%,2
CC1(C)C(=O)OC(c2ccc([N+](=O)[O-])cc2)C(C)(C)C1=O (stereo not given),-9%,6%,0%,-6,?,-6
COc1cc(/C=C(\C#N)C(=O)Nc2ccccc2)ccc1OCCN1CCOCC1,?,-16%,1%,27*,33%,45*
COC(=O)C1CN(C(=O)COc2ccc(C)c(C)c2)c2ccccc2O1 (stereo not given),19%,-2%,-4%,1,1%,2
COc1cc(NS(=O)(=O)c2ccc(N/C=C\C(=O)c3ccc(F)cc3)cc2)nc(OC)n1,438%,16%,?,71*,20%,94*
O=C1Nc2ccccc2C12Nc1ccccc1-c1nc3ccccc3n12 (stereo not given),nt,-24%,3%,4,0.74µM*,4
COc1ccc(-c2cn(Cc3ccc(C(N)=O)cc3)c(CCN)n2)cc1,23%,nt,5%,nt,24%,nt
COCCNC(=O)/C(=C/c1ccccc1Cl)c1ccccc1,75%,-6%,18%,-2,-3%,-3
Cc1cc(N2CCC(C)CC2)n2ncc(-c3ccccc3)c2n1,166%,-9%,-28%,44*,130%,132*
CC(/C=C(\NC(=O)c1ccccc1)C(=O)N=Nc1c(O)[nH]c2ccc(C)cc12)=C\c1ccccc1,nt,-3%,2%,2,?,4
COc1ccc(OCC(=O)OCC(=O)NC2CC2)cc1,2%,nt,1%[6.58 µM],nt,-9%,nt
Cc1ccccc1NC(=O)c1cc(C(=O)c2cc(Cl)ccc2O)cn(-c2ccccc2C)c1=O,0.74µM*,16%,-19%,39*,0.47µM*,46*
COc1cc(C(C)=O)ccc1OCC(O)CN1CCN(c2ccc(C)c(C)c2)CC1 (stereo not given),2%,2%,5%,-3,-18%,nt
COc1ccc(C(=O)n2c(SC)nc3cc4c(cc32)OCCO4)cc1,-2%,-108%,-4%,49*,43%,52*
C/C(=N\N=C\c1ccccc1)c1nnn(-c2nonc2N)c1C,63%,-4%,1%,19*,43%,41
N/C(=N\OC(=O)c1ccc(=O)n(Cc2ccccc2)c1)c1ccccn1,?,-3%,-2%,30*,13µM*,63*
CCOn1c(=O)c(-c2cccs2)[n+]([O-])c2ccccc21,-36%,-9%,-3%,15,nt,-4
Cc1nc(NC(=O)c2ccccc2)nc2cc3c(cc12)OCO3,317%,5%,-9%,46*,158%,92*
S=c1[nH]nc(Cn2c(-c3ccccn3)nc3ccccc32)n1-c1ccc2c(c1)OCCO2,?,6%,-2%,62*,44%,85*
CCc1ccc(NC(=O)C(CC)Sc2nc3cc4c(cc3c(=O)n2Cc2ccco2)OCO4)cc1 (stereo not given),2.6µM*,5%,-5%,-4,nt,-6

# Screening results (PubChem BioAssay)
